# Test results reported in publication PMC7862700, “An all-to-all approach to the identification of sequence-specific readers for epigenetic DNA modifications on cytosine”.
# Legend:
# Test in all cases: DAPPL (digital affinity profiling via proximity ligation, sequencing); 10 mM Tris-HCl pH 7.5, 50 mM NaCl, 1 mM DTT, 4% glycerol, room temperature, 30 min; GST-TFs on glutathione beads, 16-mer random dsDNA library, 0.1% formaldehyde crosslink after washing; high values mean tight binding
# Settings in all cases: protein: recombinant; tags: N-terminal GST; dsDNA, one strand shown
# ETV1 = ETV1 (Homo sapiens, UniProt P50549 1-477)
# Chain of ETV1 (P50549 whole entry, the tested form may be a part): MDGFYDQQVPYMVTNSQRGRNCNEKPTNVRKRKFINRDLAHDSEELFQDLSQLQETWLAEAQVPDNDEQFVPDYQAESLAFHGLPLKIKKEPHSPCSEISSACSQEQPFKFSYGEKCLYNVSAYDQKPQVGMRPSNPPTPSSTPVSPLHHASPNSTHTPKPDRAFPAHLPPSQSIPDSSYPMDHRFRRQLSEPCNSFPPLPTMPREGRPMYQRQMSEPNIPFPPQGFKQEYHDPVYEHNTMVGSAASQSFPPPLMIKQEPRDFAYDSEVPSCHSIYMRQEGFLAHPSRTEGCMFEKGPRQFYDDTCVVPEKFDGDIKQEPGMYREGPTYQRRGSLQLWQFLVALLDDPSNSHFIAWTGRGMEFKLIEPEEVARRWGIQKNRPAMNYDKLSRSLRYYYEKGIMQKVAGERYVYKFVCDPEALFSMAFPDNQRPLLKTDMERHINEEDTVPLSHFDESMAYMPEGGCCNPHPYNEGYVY
# Method in brief: (§1)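 Binding signal is defined as a hexamer's read frequency for one factor over its frequency for the tag-only sample. To obtain reads, GST-fused human transcription factors were expressed in yeast, captured on glutathione beads, barcoded with DNA and pooled with that sample. Pools met 200 nmole of a 16-mer random double-stranded DNA library in Tris/NaCl/DTT/glycerol buffer for 30 min at room temperature before washing, 0.1% formaldehyde crosslinking, proximity ligation (BsaI/T4 ligase, 1 h, 37 °C), PCR and Illumina NextSeq500 sequencing.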
# ERF = target: T1, ERF (Homo sapiens, UniProt P50548 1-548)
# T1 sequence: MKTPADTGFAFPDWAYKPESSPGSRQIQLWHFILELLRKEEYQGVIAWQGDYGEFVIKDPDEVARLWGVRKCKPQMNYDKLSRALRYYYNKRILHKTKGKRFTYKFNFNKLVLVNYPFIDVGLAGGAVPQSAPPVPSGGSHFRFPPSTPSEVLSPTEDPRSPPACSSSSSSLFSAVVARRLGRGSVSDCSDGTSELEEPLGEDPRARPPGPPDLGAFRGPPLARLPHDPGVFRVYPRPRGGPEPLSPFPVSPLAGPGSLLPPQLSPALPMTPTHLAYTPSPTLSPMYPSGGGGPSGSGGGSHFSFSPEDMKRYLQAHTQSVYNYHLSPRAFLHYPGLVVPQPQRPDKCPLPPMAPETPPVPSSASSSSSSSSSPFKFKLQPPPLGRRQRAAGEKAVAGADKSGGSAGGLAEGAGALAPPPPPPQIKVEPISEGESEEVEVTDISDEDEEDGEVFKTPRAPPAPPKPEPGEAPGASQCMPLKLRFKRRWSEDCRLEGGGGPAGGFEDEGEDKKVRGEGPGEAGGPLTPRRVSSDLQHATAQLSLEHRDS
# Method in brief: as §1
# ETV3L = target: T2, ETV3L (Homo sapiens, UniProt Q6ZN32 1-361)
# T2 sequence: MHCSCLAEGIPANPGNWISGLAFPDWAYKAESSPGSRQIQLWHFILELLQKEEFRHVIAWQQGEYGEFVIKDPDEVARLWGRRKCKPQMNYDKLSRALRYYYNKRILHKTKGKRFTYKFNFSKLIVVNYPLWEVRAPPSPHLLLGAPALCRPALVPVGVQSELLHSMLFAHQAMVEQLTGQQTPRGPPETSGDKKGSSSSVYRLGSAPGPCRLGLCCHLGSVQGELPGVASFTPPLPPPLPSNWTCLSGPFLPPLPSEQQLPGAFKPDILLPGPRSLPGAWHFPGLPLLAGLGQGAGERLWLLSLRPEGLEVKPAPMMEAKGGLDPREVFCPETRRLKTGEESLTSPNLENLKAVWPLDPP
# Method in brief: as §1
# ETS2 = target: T3, ETS2 (Homo sapiens, UniProt P15036 1-469)
# T3 sequence: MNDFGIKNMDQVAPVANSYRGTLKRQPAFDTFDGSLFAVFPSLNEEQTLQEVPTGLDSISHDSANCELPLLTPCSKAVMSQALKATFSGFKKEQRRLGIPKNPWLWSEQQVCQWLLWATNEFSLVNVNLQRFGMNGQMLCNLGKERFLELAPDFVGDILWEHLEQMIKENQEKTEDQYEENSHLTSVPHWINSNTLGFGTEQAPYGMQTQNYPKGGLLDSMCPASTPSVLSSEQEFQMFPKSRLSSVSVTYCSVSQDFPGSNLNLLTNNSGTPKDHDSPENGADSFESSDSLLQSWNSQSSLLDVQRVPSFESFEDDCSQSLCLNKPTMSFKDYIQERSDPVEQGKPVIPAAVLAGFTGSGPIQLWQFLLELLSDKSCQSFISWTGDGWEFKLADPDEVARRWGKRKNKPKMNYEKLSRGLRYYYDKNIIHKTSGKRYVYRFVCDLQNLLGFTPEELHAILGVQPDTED
# Method in brief: as §1
# SPDEF = target: T4, SPDEF (Homo sapiens, UniProt O95238 1-335)
# T4 sequence: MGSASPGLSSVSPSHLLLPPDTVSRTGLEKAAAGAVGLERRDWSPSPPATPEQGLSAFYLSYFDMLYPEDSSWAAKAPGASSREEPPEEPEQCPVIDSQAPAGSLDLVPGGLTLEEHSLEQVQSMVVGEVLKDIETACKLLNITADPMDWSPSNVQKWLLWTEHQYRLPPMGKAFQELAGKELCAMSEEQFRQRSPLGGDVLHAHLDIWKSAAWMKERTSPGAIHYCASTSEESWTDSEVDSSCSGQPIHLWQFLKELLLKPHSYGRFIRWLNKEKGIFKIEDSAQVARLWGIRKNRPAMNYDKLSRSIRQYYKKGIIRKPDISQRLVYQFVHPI
# Method in brief: as §1
# ETV7 = target: T5, ETV7 (Homo sapiens, UniProt Q9Y603 1-341)
# T5 sequence: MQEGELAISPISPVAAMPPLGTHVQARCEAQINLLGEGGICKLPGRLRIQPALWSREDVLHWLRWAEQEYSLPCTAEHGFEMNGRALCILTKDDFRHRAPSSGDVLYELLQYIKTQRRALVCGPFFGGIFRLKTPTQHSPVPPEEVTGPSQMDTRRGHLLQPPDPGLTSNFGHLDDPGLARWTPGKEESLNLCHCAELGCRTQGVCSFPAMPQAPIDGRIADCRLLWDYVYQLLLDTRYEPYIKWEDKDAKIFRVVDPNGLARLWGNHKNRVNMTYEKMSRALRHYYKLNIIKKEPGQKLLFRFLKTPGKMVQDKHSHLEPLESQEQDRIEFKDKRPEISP
# Method in brief: as §1
# ELF5 = target: T6, ELF5 (Homo sapiens, UniProt Q9UKW6-2 1-255)
# T6 sequence: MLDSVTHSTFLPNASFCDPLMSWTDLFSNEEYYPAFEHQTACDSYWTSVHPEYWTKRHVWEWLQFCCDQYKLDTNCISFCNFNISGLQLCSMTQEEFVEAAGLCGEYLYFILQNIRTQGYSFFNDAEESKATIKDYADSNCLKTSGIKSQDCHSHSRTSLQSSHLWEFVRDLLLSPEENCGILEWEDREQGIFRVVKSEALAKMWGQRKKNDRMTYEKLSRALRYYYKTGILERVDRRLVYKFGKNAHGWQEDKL
# Method in brief: as §1
# ETV3 = target: T7, ETV3 (Homo sapiens, UniProt P41162-2 1-143)
# T7 sequence: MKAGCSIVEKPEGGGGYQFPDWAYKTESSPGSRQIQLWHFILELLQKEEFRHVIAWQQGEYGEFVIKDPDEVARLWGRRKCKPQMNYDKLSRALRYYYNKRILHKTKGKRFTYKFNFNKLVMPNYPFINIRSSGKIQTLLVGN
# Method in brief: as §1
# ETV6 = ETV6 (Homo sapiens, UniProt P41212 1-452)
# Chain of ETV6 (P41212 whole entry): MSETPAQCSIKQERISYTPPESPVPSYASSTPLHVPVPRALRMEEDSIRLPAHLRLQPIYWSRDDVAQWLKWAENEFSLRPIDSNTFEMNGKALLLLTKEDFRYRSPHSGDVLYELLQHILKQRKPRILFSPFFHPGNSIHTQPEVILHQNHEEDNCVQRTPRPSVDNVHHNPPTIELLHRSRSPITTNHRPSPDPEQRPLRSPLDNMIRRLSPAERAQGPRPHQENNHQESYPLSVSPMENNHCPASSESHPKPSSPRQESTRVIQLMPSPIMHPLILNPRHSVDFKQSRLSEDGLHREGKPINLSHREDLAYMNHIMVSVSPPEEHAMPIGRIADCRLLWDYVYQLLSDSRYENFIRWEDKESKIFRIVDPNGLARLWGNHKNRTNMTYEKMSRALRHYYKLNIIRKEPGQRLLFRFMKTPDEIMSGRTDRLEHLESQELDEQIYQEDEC
# Method in brief: as §1
sequence,measurement,setting,value
CTTCTC,binding signal,ETV1,"1.39 fold enrichment (6-mer frequency, TF over GST control)"
same,binding signal,ERF,"1.33 fold enrichment (6-mer frequency, TF over GST control)"
same,binding signal,ETV3L,"1.39 fold enrichment (6-mer frequency, TF over GST control)"
same,binding signal,ETS2,"1.32 fold enrichment (6-mer frequency, TF over GST control)"
same,binding signal,SPDEF,"1.33 fold enrichment (6-mer frequency, TF over GST control)"
same,binding signal,ETV7,"1.32 fold enrichment (6-mer frequency, TF over GST control)"
same,binding signal,ELF5,"1.52 fold enrichment (6-mer frequency, TF over GST control)"
same,binding signal,ETV3,"1.31 fold enrichment (6-mer frequency, TF over GST control)"
same,binding signal,ETV6,"1.37 fold enrichment (6-mer frequency, TF over GST control)"
